# Assay results as given in PubChem BioAssay (Tox21).
# Values joined by “and” are separate entries in the source; they are usually repeats but may differ in a detail not shown here. Identical values can stand only once. Results filed as inconclusive are left out. A call without a number means that no potency is given here. More than one record can exist for a structure, and the calls need not agree. Active and inactive are the calls of the source. Unless noted, calls follow the shape of the dose curve; as a rule, active = well fitted cell-killing curve with a large enough effect in the repeat runs; inconclusive = weak or mixed curves, or effect the other way; inactive = flat fitted curve, though single readings scatter.
# Experiment: Nuclear factor erythroid 2-related factor 2/antioxidant responsive element (Nrf2/ARE) small molecule agonists: qHTS cell viability counter screen in human keratinocytes (AID 1919968); also: nearly all actives have a fitted effect of over 55% in size
# Settings: KeratinoSens HaCaT ARE cells viability, CellTiter-Fluor, 24 h; series mostly up to 92.4 µM
# Procedure, shortened: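 In human HaCaT keratinocytes stably expressing an ARE-driven luciferase, compound exposure lasted 23 h at 37 C under 5% CO2. Viable cells are quantified with a protease-based fluorogenic reagent (CellTiter-Fluor) read 1 h after addition.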
# Potency is read from the fitted curve at half-maximal effect.
Compound,Potency,"activity change, negative = cytotoxicity"
O=c1cc(-c2ccccc2)oc2ccccc12,inactive and 13.6 µM (active),
O=C(O)c1cc2ccccc2cc1O,inactive,
CS(=O)(=O)c1ccc(Cl)cc1,inactive,
S=C(NC1CCCCC1)NC1CCCCC1,26.8 µM (active) and 24.3 µM (active),
O=C(O)CCCCCCCCCCCC(=O)O,30.1 µM (active) and inactive,
N[C@H](Cc1c[nH]c2ccccc12)C(=O)O,inactive,
CC[C@H](c1ccc(O)cc1)[C@@H](CC)c1ccc(O)cc1,54.5 µM (active),
C=CC(C)(O)CCC=C(C)C (stereo not drawn),inactive,
O=[N+]([O-])c1ccc2nc[nH]c2c1,inactive,
CC(C)(c1cc(Br)c(O)c(Br)c1)c1cc(Br)c(O)c(Br)c1,43.1 µM (active) and 38.5 µM (active),
BrC1CCC(Br)C(Br)CCC(Br)C(Br)CCC1Br (stereo not drawn),17.2 µM (active),
COC(=O)Nc1nc2ccc(Sc3ccccc3)cc2[nH]1,inactive,
CCN(CC)c1ccc2c(C)cc(=O)oc2c1,inactive,
CC(=O)OCc1ccccc1,inactive,
c1ccc2c(c1)-c1cccc3c1c-2cc1ccccc13,inactive,
OCC(CO)(CO)CO,inactive,
CN1Cc2c(N)cccc2C(c2ccccc2)C1 (stereo not drawn),inactive,
CCCc1ccc(O)cc1,inactive,
Cc1cccnc1,inactive,
CCC(C)c1ccccc1O (stereo not drawn),inactive,

Compound,Potency,"activity change, negative = cytotoxicity"
CC1=CC[C@@H]2C[C@H]1C2(C)C,,-0.0198% [at 19 µM] (inactive)
OC1CCCC1,inactive,
NS(=O)(=O)c1ccc(N2CCCCS2(=O)=O)cc1,inactive,
N[C@@H](Cc1c[nH]c2ccccc12)C(=O)O,inactive,
CCCCCCCO,inactive,
N[C@@H](Cc1c[nH]c2ccc(O)cc12)C(=O)O,inactive,
CO[C@H]1C=CO[C@@]2(C)Oc3c(C)c(O)c4c(O)c(c(/C=N/N5CCN(C)CC5)c(O)c4c3C2=O)NC(=O)/C(C)=C\C=C[C@H](C)[C@H](O)[C@@H](C)[C@@H](O)[C@@H](C)[C@H](OC(C)=O)[C@@H]1C,inactive,
CC(COCC(C)OC(=O)c1ccccc1)OC(=O)c1ccccc1 (stereo not drawn),inactive,
O=C(O)/C=C/c1ccccc1,inactive,
CCCCCOC(C)=O,inactive,
CC(=O)OC1CC(C)OC(C)O1 (stereo not drawn),inactive,
COc1ccc(COC(C)=O)cc1,inactive,
CCCCCCCCCCCCOCCO,inactive,
NC[C@H](O)c1ccc(O)c(O)c1,inactive,
Cc1ccc(C(C)C)cc1O,inactive,
Nc1ccc(S(=O)(=O)Nc2ccc(Cl)nn2)cc1,inactive,
CC(C)(C)c1cc(Cc2cc(C(C)(C)C)c(O)c(C(C)(C)C)c2)cc(C(C)(C)C)c1O,inactive,
CCCCOCCOCCOC(=O)CCCCC(=O)OCCOCCOCCCC,inactive,
O=C(O)Cc1cccc(-c2cc(CCCCCCc3ccc(O[C@H]4O[C@H](CO)[C@@H](O)[C@H](O)[C@@H]4O)c(-c4cccc(CC(=O)O)c4)c3)ccc2O[C@H]2O[C@H](CO)[C@@H](O)[C@H](O)[C@@H]2O)c1,,-1.5% [at 0.349 µM] (inactive)

# Experiment: Nuclear factor erythroid 2-related factor 2/antioxidant responsive element (Nrf2/ARE) small molecule agonists: luciferase reporter gene qHTS assay in human keratinocytes (AID 1919969; calls by dose curve; also: nearly all actives have a fitted effect of over 35% in size)
# Settings: KeratinoSens HaCaT ARE-luciferase, luminescence, 24 h; series mostly up to 92.4 µM
Compound,Potency,"activity, positive = activation"
O=c1cc(-c2ccccc2)oc2ccccc12,4.86 µM (active) and 2.16 µM (active),
O=C(O)c1cc2ccccc2cc1O,inactive,
CS(=O)(=O)c1ccc(Cl)cc1,inactive,
S=C(NC1CCCCC1)NC1CCCCC1,15.1 µM (active),
O=C(O)CCCCCCCCCCCC(=O)O,inactive,
N[C@H](Cc1c[nH]c2ccccc12)C(=O)O,inactive,
CC[C@H](c1ccc(O)cc1)[C@@H](CC)c1ccc(O)cc1,inactive,
C=CC(C)(O)CCC=C(C)C (stereo not drawn),inactive,
O=[N+]([O-])c1ccc2nc[nH]c2c1,inactive,
CC(C)(c1cc(Br)c(O)c(Br)c1)c1cc(Br)c(O)c(Br)c1,inactive,
BrC1CCC(Br)C(Br)CCC(Br)C(Br)CCC1Br (stereo not drawn),9.65 µM (active) and 16.3 µM (active),
COC(=O)Nc1nc2ccc(Sc3ccccc3)cc2[nH]1,30.6 µM (active) and 3.35 µM (active),
CCN(CC)c1ccc2c(C)cc(=O)oc2c1,inactive,
CC(=O)OCc1ccccc1,inactive,
c1ccc2c(c1)-c1cccc3c1c-2cc1ccccc13,23.8 µM (active) and 21.7 µM (active),
OCC(CO)(CO)CO,inactive,
CN1Cc2c(N)cccc2C(c2ccccc2)C1 (stereo not drawn),inactive,
CCCc1ccc(O)cc1,inactive,
Cc1cccnc1,inactive,
CCC(C)c1ccccc1O (stereo not drawn),inactive,

Compound,Potency,"activity, positive = activation"
CC1=CC[C@@H]2C[C@H]1C2(C)C,,-20.3% [at 19 µM] (inactive)
OC1CCCC1,inactive,
NS(=O)(=O)c1ccc(N2CCCCS2(=O)=O)cc1,inactive,
N[C@@H](Cc1c[nH]c2ccccc12)C(=O)O,inactive,
CCCCCCCO,inactive and 61.1 µM (active),
N[C@@H](Cc1c[nH]c2ccc(O)cc12)C(=O)O,inactive,
CO[C@H]1C=CO[C@@]2(C)Oc3c(C)c(O)c4c(O)c(c(/C=N/N5CCN(C)CC5)c(O)c4c3C2=O)NC(=O)/C(C)=C\C=C[C@H](C)[C@H](O)[C@@H](C)[C@@H](O)[C@@H](C)[C@H](OC(C)=O)[C@@H]1C,inactive,
CC(COCC(C)OC(=O)c1ccccc1)OC(=O)c1ccccc1 (stereo not drawn),inactive,
O=C(O)/C=C/c1ccccc1,inactive,
CCCCCOC(C)=O,68.6 µM (active),
CC(=O)OC1CC(C)OC(C)O1 (stereo not drawn),inactive,
COc1ccc(COC(C)=O)cc1,inactive,
CCCCCCCCCCCCOCCO,27.3 µM (active),
NC[C@H](O)c1ccc(O)c(O)c1,inactive,
Cc1ccc(C(C)C)cc1O,inactive,
Nc1ccc(S(=O)(=O)Nc2ccc(Cl)nn2)cc1,inactive,
CC(C)(C)c1cc(Cc2cc(C(C)(C)C)c(O)c(C(C)(C)C)c2)cc(C(C)(C)C)c1O,inactive,
CCCCOCCOCCOC(=O)CCCCC(=O)OCCOCCOCCCC,inactive,
O=C(O)Cc1cccc(-c2cc(CCCCCCc3ccc(O[C@H]4O[C@H](CO)[C@@H](O)[C@H](O)[C@@H]4O)c(-c4cccc(CC(=O)O)c4)c3)ccc2O[C@H]2O[C@H](CO)[C@@H](O)[C@H](O)[C@@H]2O)c1,,-5.74% [at 0.349 µM] (inactive)
